hgDAF-12 ag = activates the H. glycines DAF-12 receptor ligand-binding domain. 1.8% of 370,000 active. activation, % at 6.8 µM. HEK293 GAL4-hgDAF12 UAS-luciferase reporter, agonist luminescence; normalized to butyrate control;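 active means activation above a cutoff set at the mean of all screened compounds plus 3 SD, cut at about 10% in these data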
DAX1 inh-1 = NR0B1 (DAX1) inhibition; HEK293 Gal4-DAX1 luciferase reporter, luminescence; inhibition, % at 6.75 µM; 0.99% of 340,000 active;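 active means inhibition above the mean over all tested compounds plus 3 SD, cut at about 4.2% in these data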;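 further: inhibition shows as a rise in luminescence from relieved DAX1 repression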
Target sequence (P51843 207-470 limits assumed): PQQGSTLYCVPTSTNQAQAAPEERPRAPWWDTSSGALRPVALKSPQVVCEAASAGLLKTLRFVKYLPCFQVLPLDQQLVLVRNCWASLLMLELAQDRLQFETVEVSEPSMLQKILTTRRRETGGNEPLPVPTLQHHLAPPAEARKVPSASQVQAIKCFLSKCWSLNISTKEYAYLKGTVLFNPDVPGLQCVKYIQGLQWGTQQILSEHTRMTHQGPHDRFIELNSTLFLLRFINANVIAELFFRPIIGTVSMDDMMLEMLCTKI
hcDAF12 agonist = H. contortus DAF-12 activation, primary screen; HEK293 hcDAF-12 lit1-tk-luc reporter, luminescence; 0% DMSO, 100% Δ7-dafachronic acid; activation, % at 6.8 µM; 1.4% of 370,000 active; AID 652067;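 active means activation above the mean of all tested compounds plus 3 SD, cut at about 5.5% in these data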
DAX1 inh-2 = DAX1 (NR0B1) inhibition, primary screen | 1.1% of 370,000 active | inhibition, % at 6.8 µM | HEK293T StAR-luciferase reporter, SF-1/DAX-1 repression relief;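 active means inhibition above the mean over all tested compounds plus 3 SD, cut at about 3.6% in these data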;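 further: higher inhibition means more luminescence from relief of DAX-1 repression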
ssDAF-12 act = S. stercoralis DAF-12 activation, primary screen. activation, % at 6.8 µM. AID 652126. 1% of 370,000 active. HEK293 ssDAF-12/GRIP1 lit1-tk-luc reporter, luminescence; % of 3 µM dafachronic acid response;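 active means activation above the mean over all tested compounds plus 3 SD, cut at about 0.9% in these data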
hgDAF12 conf = hgDAF-12 agonism, confirmation assay; shares compounds with hgDAF-12 ag; HEK293 GAL4-hgDAF12 luciferase reporter, agonist mode; percent of butyrate response; activation, % at 6.8 µM; 80% of 3,300 active; AID 743050;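 active means mean activation over triplicate wells above the hit cutoff derived from the earlier primary screen, cut at about 11% in these data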
LXR ag 2 = activates human LXR-beta, counter-screen for DAF-12 agonists. shares compounds with hgDAF-12 ag. HEK293 Gal4-LXR luciferase reporter, 24 h. activation, % at 6.8 µM. 3,300 tested, under 10 active;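 active means mean activation of the triplicate above a set limit carried over from the primary screen, none filed active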
Of the large screens only hits and unclear results are named; the others gave an inactive call (follow-up assays come after a bar, where shown). A selection: hits, their analogues and other compounds. The true share with any hit is near 4.1%.

c1ccc(OCCSc2nnnn2-c2ccccc2)cc1	hgDAF-12 ag 16 | hgDAF12 conf 19 | LXR ag 2 inactive
Cc1ccc(SCc2cn3cc(Cl)ccc3n2)cc1	none
NC(=O)C1CCN(c2nc(-c3ccc4c(c3)OCCCO4)cs2)CC1	hgDAF-12 ag 16.9 (no result: DAX1 inh-1, DAX1 inh-2) | hgDAF12 conf 18.1 | LXR ag 2 inactive
COc1ccc(NC(=O)NNC(=O)CCn2nc(C)c([N+](=O)[O-])c2C)cc1OC	none (no result: DAX1 inh-1)
CC(C)c1cc(CNC(=O)CCc2nnc(CCCc3ccccc3)o2)on1	none
CCC(=O)NC(=S)Nc1ccc(-c2nc3ccc(C)cc3s2)cc1	hgDAF-12 ag 16.7 | hgDAF12 conf 12.7 | LXR ag 2 inactive
O=C(N/N=C/C(Cl)=C/c1ccccc1)c1ccccn1	hgDAF-12 ag 15.3 | hgDAF12 conf 12.3 | LXR ag 2 inactive
CCCC1CCC(c2ccc(OCC)cc2)=CC1=O (stereo unspecified)	hgDAF-12 ag 14 | hgDAF12 conf 16 | LXR ag 2 inactive
CCOc1ccc(N=C(NN)c2ccc3ccccc3n2)cc1	none
Cc1cccc(-c2nsc(SCC(=O)NCC3CCCO3)n2)c1 (stereo unspecified)	hgDAF-12 ag 17.9 | hgDAF12 conf inactive | LXR ag 2 inactive
Cc1ccc2nc(-c3ccc(NC(=O)COCC(=O)O)cc3)sc2c1	hgDAF-12 ag 16.0 | hgDAF12 conf 10.7 | LXR ag 2 inactive
O=C(Cc1ccc(Cl)c(Cl)c1)Nc1ccc(S(=O)(=O)Nc2ccon2)cc1	none (no result: DAX1 inh-1)
C#CCOc1ccccc1CNC1CCN(Cc2ccccc2)CC1	none
CC(C)C[C@@H](CN1CCC[C@@H]1CN1C(=S)NC[C@@H]1Cc1ccccc1)N1C[C@H](Cc2ccc(O)cc2)N(CC2CCCCC2)C1=S	none (no result: DAX1 inh-1)
COc1ccc2nc(NC(=O)CCNC(=O)c3ccco3)sc2c1	none
Cc1ccc(Nc2nc(C)cs2)cc1	hgDAF-12 ag 16.4 | hgDAF12 conf 14.1 | LXR ag 2 inactive
C/C(=N\NC(=O)c1ccn(C)n1)c1cccc(NC(=O)c2ccc(C)s2)c1	hgDAF-12 ag 14.5 | hgDAF12 conf inactive | LXR ag 2 inactive
CN1CCN(c2ccc(S(=O)(=O)N3CCCCC3)cc2NC(=O)c2ccc3ccccc3c2)CC1	none
Cc1cc2nc(-c3ccc(SCC(=O)Nc4ccc(S(=O)(=O)NC5CC5)cc4)nc3)[nH]c2cc1C	hgDAF-12 ag 15.6, hcDAF12 agonist 5.6, DAX1 inh-2 4.5, ssDAF-12 act 1.2 | hgDAF12 conf 17.0 | LXR ag 2 inactive
CCOc1ccc2nc(NC(=O)C3CCCO3)sc2c1 (stereo unspecified)	hgDAF-12 ag 17.5 | hgDAF12 conf 16.1 | LXR ag 2 inactive
O=C(O)c1ccc(N=NN2CCCCC2)cc1	hgDAF-12 ag 14 (no result: DAX1 inh-1) | hgDAF12 conf 12 | LXR ag 2 inactive
Cc1cc(C(=O)CSc2nncn2C)c(C)n1-c1ccccc1	hgDAF-12 ag 15.8 | hgDAF12 conf 15.7 | LXR ag 2 inactive
COc1ccccc1-c1nnc(Nc2nc3c(OC)cccc3s2)o1	none
COc1cc(C(=O)NNC(=O)C2CCC2)cc(OC)c1OC	none
Oc1ccc(-c2csc(-c3cccnc3)n2)c(O)c1	hgDAF-12 ag 25 | hgDAF12 conf 20 | LXR ag 2 inactive
COc1ccc(Cl)cc1Nc1cc(C)nc2nc(C)nn12	none
CC(C=NNc1ccc([N+](=O)[O-])cn1)=Cc1ccccc1	hgDAF-12 ag 17, DAX1 inh-1 7.5, DAX1 inh-2 3.7 | hgDAF12 conf 17 | LXR ag 2 inactive
O=C(C1CCC(Cn2c(=S)[nH]c3ccccc3c2=O)CC1)N1CCN(c2ccccc2)CC1 (stereo unspecified)	none
O=C(NCc1ccccc1)c1noc2c1CCCCC2	hgDAF-12 ag 15 | hgDAF12 conf 13 | LXR ag 2 inactive
O=C(Cn1nnc(-c2ccncc2)n1)Nc1ccc(Oc2ccccc2)cc1	none (no result: DAX1 inh-1)
CC1=CC(=C2C(=O)c3ccccc3C2=O)C=C(C)N1Cc1ccco1	hgDAF-12 ag 15.7 | hgDAF12 conf 12.7 | LXR ag 2 inactive
CCCOC(=O)c1ccc(NC(=O)c2ccoc2C)cc1	none
COC(=O)c1ccccc1NC(=O)c1cnc2sccn2c1=O	none
CC(=O)Nc1cccc(-c2csc(Nc3ccc(Cl)cn3)n2)c1	hgDAF-12 ag 13, DAX1 inh-1 5.9, DAX1 inh-2 3.8 | hgDAF12 conf 13 | LXR ag 2 inactive
